Bioassay records: PubChem, National Center for Advancing Translational Sciences (NCATS)
ALOX12 inhib: blocks human 12-lipoxygenase activity. P18054. purified 12-hLO, xylenol orange hydroperoxide absorbance. 150,000 tested, 0.12% active. Potency, µM (doses to about 57.1 µM), inactives show at the top dose activity change, negative = inhibition, actives largely listed as inhibitors. AID 1452; active = well fitted curve in the direction sought with a large enough effect; inconclusive = small, poorly fitted or top-dose-only effect, or another doubt; inactive = no such curve, though single readings can be large; an effect the other way counts as inactive or inconclusive; note: potency is the fitted concentration of half-maximal effect; nearly all actives have a fitted effect of over 55% in size
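Purified human 12hLO (150 nM final) was preincubated with compounds for 15 min at room temperature in 25 mM Hepes pH 7.0, 0.01% Triton X-100, then reacted with 40 uM arachidonic acid for 30 min. Hydroperoxide was detected with ferrous iron/xylenol orange.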
IMPase Li inh: IMPase inhibition in cells with lithium potentiation. CHO-M1 cells, IP1 TR-FRET (IP-One), carbachol + lithium. Potency, µM (top dose mostly 59.4 µM), for the others: top-dose activity, negative = IMPase inhibition, actives largely listed as inhibitors. 210,000 tested, 0.35% active; active = well fitted curve in the direction sought with a large enough effect; inconclusive = small, poorly fitted or top-dose-only effect, or another doubt; inactive = no such curve, though single readings can be large; an effect the other way counts as inactive or inconclusive;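 note: IP1 builds up when IMPase is blocked and the TR-FRET signal falls; potency is the fitted concentration of half-maximal effect; plate controls were basal vehicle for no effect and high inhibitor control for full effect; nearly all actives have a fitted effect of over 50% in size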
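Readout is a homogeneous TR-FRET IP1 immunoassay (Ex 320, Em 665 and 620), where raised cytosolic IP1 lowers signal. Cells were CHO-M1 treated 30 min at 37C with test compounds plus a little lithium; AC50 values came from Hill-equation fitting.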
HPGD block: inhibitors of human 15-hydroxyprostaglandin dehydrogenase (HPGD). P15428. purified HPGD, NADH fluorescence kinetic, PGE2 substrate. 150,000 tested, 4.3% active. Potency, µM, inactives show at the highest dose activity change, negative = inhibition, actives largely listed as inhibitors; note: potency is the fitted concentration of half-maximal effect
Target sequence (P15428 whole entry, looked up): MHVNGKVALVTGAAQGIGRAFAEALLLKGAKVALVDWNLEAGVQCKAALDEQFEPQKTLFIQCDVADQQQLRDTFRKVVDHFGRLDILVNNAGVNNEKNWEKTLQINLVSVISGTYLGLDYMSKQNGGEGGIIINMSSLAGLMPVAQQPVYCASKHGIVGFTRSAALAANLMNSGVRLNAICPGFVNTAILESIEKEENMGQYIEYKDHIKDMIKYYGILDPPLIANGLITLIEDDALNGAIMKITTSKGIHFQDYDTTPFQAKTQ
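20 nM HPGD preincubated 15 min at room temperature with compound in 50 mM Tris-HCl pH 8, 0.01% Tween 20. Started with 1 mM NAD+ and 30 uM prostaglandin E2; NADH fluorescence (360/450 nm) read 5 times over 30-s intervals, last minus first.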
IMPase inh: IMPase inhibition in cells. CHO-M1 cells, IP1 accumulation, HTRF TR-FRET ratio. AID 901. 120,000 tested, under 10 active. P97697. inhibition (IP1 accumulation), % at 46.1 µM; active = well fitted curve in the direction sought with a large enough effect in the signal ratio, not every such curve was filed as active; inconclusive = small, poorly fitted or top-dose-only effect, or a change in a side signal; inactive = no such curve, though single readings can be large or run the other way; the % refers to the signal ratio;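 note: cells stimulated with carbachol in lithium chloride buffer; plate controls were DMSO basal wells for no effect and reference inhibitor wells for full effect; higher means more IMPase inhibition seen as more IP1 and lower FRET ratio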
Target sequence (P97697 whole entry, looked up): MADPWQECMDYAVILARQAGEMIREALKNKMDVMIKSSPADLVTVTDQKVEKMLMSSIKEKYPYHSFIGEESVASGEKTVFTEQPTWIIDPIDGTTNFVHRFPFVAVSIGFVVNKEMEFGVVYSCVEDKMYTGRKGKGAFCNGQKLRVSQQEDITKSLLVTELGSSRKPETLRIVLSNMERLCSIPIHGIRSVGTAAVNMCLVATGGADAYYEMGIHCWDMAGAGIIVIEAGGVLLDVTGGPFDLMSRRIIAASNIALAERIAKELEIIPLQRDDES
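Carbachol-driven Gq signalling in CHO-M1 cells (2000/well) generates IP1. Compounds that block IMPase raise IP1 and so reduce the FRET signal from Eu-anti-IP1 and d2-IP1 after a 10 min room-temperature lysis.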
PNC assembly inh: inhibitors of perinucleolar compartment assembly | PC3M PTB-GFP, PNC prevalence imaging, 16 h; hits give low values | activity change (PNC), negative = inhibition, % at 10 µM | 140,000 tested, 3.1% active;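 active = readout at or below -70, meaning at least 70% loss of cells showing the perinucleolar compartment, a nuclear body marking cancer cells; inconclusive = readout between -30 and a set limit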;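 note: plate controls were DMSO wells for no effect and camptothecin positive control wells for full effect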
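PC3M cells stably expressing PTB-GFP, 750–1000 cells/well, treated 16 h at 37 °C with compound (23 nl of library stock), in duplicate. After paraformaldehyde fixation and Hoechst stain, imaged at 20x; PNC prevalence scored by image analysis.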
ALDH1A1 inh: ALDH1A1 (human) enzyme inhibition; P00352; Purified ALDH1A1, NADH fluorescence, propionaldehyde substrate; Potency, µM (titrated, usually from 75.3 µM), inactives show at the top dose activity, negative = inhibition, usual class: inhibitors; 220,000 tested, 7.3% active;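 note: potency is the fitted concentration of half-maximal effect; plate controls were no enzyme wells and a reference inhibitor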
Starred values were filed as active, the others as inactive; i = inactive; u = inconclusive; x = no result shown; ! = not confirmed by another sample; [ ] = dose if it differs, or a comment. Hits are enriched below; roughly 11% of the tested compounds scored in any of these assays. Unless noted, calls come from the whole dose curve; as a rule, active = well fitted inhibition curve with a large enough effect (not every such curve was filed as active); inconclusive = small, poorly fitted or top-dose-only effect, or another doubt; inactive = no such curve, though single readings can be large or run the other way. Unless noted, % is set by controls: 0 for no effect and ±100 for the full control effect.

SMILES	ALOX12 inhib	IMPase Li inh	HPGD block	IMPase inh	PNC assembly inh	ALDH1A1 inh
COCCOC(=O)C1=C(N)Oc2c(oc(CO)cc2=O)C1c1c(F)cccc1Cl (stereo not given)	-1%	-4%[38.3 µM]	2%	0	30	6%
CCCCn1c(N)c(N(CC)C(=O)CSc2nnnn2-c2cc(C)ccc2C)c(=O)[nH]c1=O	x	6%	x	x	x	11µM*
CN(C)CCCN(C(=O)/C=C/c1cccs1)c1nc2ccc(F)cc2s1	x	-7%	x	x	x	-1%
CCn1c(C(=O)N2CCC(C(=O)NCc3cccs3)CC2)cc2sccc21	0%	0%[38.3 µM]	-4%	4	33	-8%
O=[N+]([O-])c1ccc(O)c(/C=N/n2c(CO)nc3ccccc32)c1	x	x	x	x	x	3.2µM*
COC(=O)C(CCSC)NC(=O)c1cc2c(n(-c3ccc(Cl)cc3)c1=O)CCCC2=O (stereo not given)	x	x	x	8	x	x
COCCn1c(=O)cnc2cnc(Oc3ccc(OC)cc3)nc21	x	-8%	x	x	x	u
CCn1cc(Br)c(C(=O)NN)n1	1%	-7%[38.3 µM]	-12%	-2	26	25µM*
CCCS(=O)(=O)n1nc(-c2ccccc2)cc1N	2%	-3%[38.3 µM]	-13%	6	u	1%
O=S(=O)(c1ccccc1)N1CCC2(CCN(c3ncccn3)CC2)CC1	-4%	-1%	-13%	x	x	0%
O=C(O)CSCC(=O)Nc1ccc(Cl)cc1C(F)(F)F	x	3%	x	x	x	5%
CCn1cnc2scc(-c3ccccc3)c2c1=O	2%	23%[38.3 µM]	-9%	11	-107*	9%
Cc1ccc2[nH]c(=O)c(CN(CCCO)S(=O)(=O)c3c(C)ccc4nsnc34)cc2c1	-2%	22%[38.3 µM]	-9%	2	-80*	13µM*
C[C@](N)(Cc1ccc(O)c(O)c1)C(=O)O	-19%	0%	u	-4	20	5.6µM*!
CCN(CC)S(=O)(=O)c1ccc2c(c1)nc(SCC(N)=O)n2-c1ccc(OC)cc1	-7%	-17%[38.3 µM]	22µM*	7	-10	u
CCOc1ccc(Br)cc1C(=O)Nc1ccc(C(=O)NCC(C)C)cc1	3%	10µM*	2µM*	x	15	-2%
Cc1c(NC(=O)COC(=O)c2cc(-c3ccc(-c4ccccc4)cc3)nc3ccccc23)c(=O)n(-c2ccccc2)n1C	1%	-1%	u	x	-113*	i
CCCCN1C(=O)/C(=C/C=C2\N(C)c3ccccc3C2(C)C)SC1=S	-11%	10%[38.3 µM]	-9%	-7	17	u
CC(/C=N/NC(=O)Cc1cccn1C)=C\c1ccco1	-10%	53%[38.3 µM]	u	-1[1.84 µM]	29	14µM*
CSc1nnc(NC(=O)C2CCCCC2)s1	2%	20%[38.3 µM]	-4%	8	-24	3%
CN1[C@H](Cc2ccccc2)C=C[C@]1(C)C(=O)NCC1CC1	-4%	-1%	-19%	x	x	28µM*
Cc1ccc(C(=O)Nc2cccc(Oc3ccccc3)c2)o1	1%	38%[38.3 µM]	20µM*	3	24	0%
O=C(N/N=C/c1cc(Cl)ccc1O)c1ccc(Br)cc1	-17%	-3%	-19%	x	-107*	-10%
S=c1[nH]nc(-c2ccncc2)n1/N=C/c1cccc2ccccc12	-2%	2%	0.32µM*	-6	-9	-7%
Cc1ccc2nc(C)c(C(=O)N/N=C/c3cccs3)n2c1	1%	5%	-11%	x	-12	u
SMILES	ALOX12 inhib	IMPase Li inh	HPGD block	IMPase inh	PNC assembly inh	ALDH1A1 inh
C[N+]1(C)CCc2cc3c(cc2[C@@H]1[C@@H]1C(=O)Oc2c1ccc1c2OCO1)OCO3	-7%	34%	-4%	1	x	7%
CC1(C)Cc2c(C#N)c(SCC(=O)c3ccccc3)nc(N3CCOCC3)c2CO1	-3%	u	u	3	u	-40%
COC(=O)c1ccc(CSc2nnnn2-c2ccccc2)o1	5%	11%[38.3 µM]	-21%	3	-14	7.1µM*
COc1ccc(NS(=O)(=O)c2ccc3nc(COc4cccc5ccccc45)[nH]c3c2)cc1	-12%	9%	35µM*	x	-12	22µM*
COC(=O)c1c(NC(=O)Nc2ccc(Cl)cc2)sc(C)c1C	1%	u	-22%	-18	-16	-16%
O=C1C=C(O)c2ccccc2C1=O	-13%	25%	u	x	x	16µM*
CO[C@@H]1COC(=O)[C@H]2CCCN2C(=O)[C@@H](C)COC(=O)C/C=C\[C@H]1C	x	x	x	x	x	2%[13.5 µM]
COc1ccc(C)cc1NC(=O)CN(c1ccc(F)cc1)S(C)(=O)=O	-4%	4%[38.3 µM]	6%	1	-94*	6%
CCNc1ncc2nc(-c3cc(F)cc(F)c3)c(=O)n(Cc3ccc(F)cc3)c2n1	x	-15%	x	x	x	-14%
CCN(CC)c1ccc(CC(=O)NC(C)Cc2ccccc2)cc1 (stereo not given)	9%	5%[38.3 µM]	-19%	15	-106*	10%
S=c1[nH]nc(Cc2ccc(Br)cc2)n1/N=C/c1ccc(Cl)cc1	x	3%	x	x	x	28µM*
Nc1nc(SCc2ccc([N+](=O)[O-])cc2)c2ncn([C@@H]3O[C@@H](CO)[C@@H](O)[C@H]3O)c2n1	-3%	x	x	7	x	x
CCc1ccc2oc(-c3ccc(NC(=O)c4cccc(Cl)c4Cl)cc3)nc2c1	x	x	x	-10	x	x
Cc1c(N=Cc2ccc[nH]2)c(=O)n(-c2ccccc2)n1C	-6%	6%[38.3 µM]	u	12	37	13µM*
O=C(Nc1ccccc1)N1CCCC2(CCNCC2)C1	2%	0%	-6%	x	x	15%
O=C(Nc1ccc(N2CCN(C(=O)c3cccs3)CC2)c(Cl)c1)c1ccco1	-2%	26%[38.3 µM]	-5%	-1	u	28µM*
COc1ccc2nc3c(nc2c1)C(=O)c1ccccc1-3	3%	x	-4%	x	x	3%
CCOC(=O)C1CCN(C(=O)c2cc3cc4cc(OC)ccc4nc3o2)CC1	3%	-7%	u	6	4	u
COc1ccc(C(C)=O)cc1COC(=O)c1ccc2c(c1)OCO2	-23%	1%[38.3 µM]	-14%	3	-8	10µM*
COc1ccc(-c2coc3cc4oc(=O)c5ccccc5c4cc23)cc1F	3%	-1%	u	0	-81*	-6%
COc1ccc(CNC(=O)c2ccc(C)o2)cc1	2%	5%	3.5µM*	-9[0.0738 µM]	-4	-9%
COc1ccc(/C=C2\SC(=S)N(NC(=O)c3ccncc3)C2=O)cc1OC	x	7%	x	x	x	-7%
O=C(COc1cccc(Br)c1)N/N=C1\CCCc2ccccc21	x	7%	x	x	x	-1%
